Screens: PubChem BioAssay, National Center for Advancing Translational Sciences (NCATS)
LmPK inh – LmPK (Leishmania mexicana) enzyme inhibition; Q27686; purified LmPK, Kinase-Glo ATP luminescence, 1 h; Potency, µM (series often up to 57.5 µM), hits mostly inhibitors; 290,000 compounds, 0.37% hits; AID 1721
Target sequence (Q27686 whole entry, looked up): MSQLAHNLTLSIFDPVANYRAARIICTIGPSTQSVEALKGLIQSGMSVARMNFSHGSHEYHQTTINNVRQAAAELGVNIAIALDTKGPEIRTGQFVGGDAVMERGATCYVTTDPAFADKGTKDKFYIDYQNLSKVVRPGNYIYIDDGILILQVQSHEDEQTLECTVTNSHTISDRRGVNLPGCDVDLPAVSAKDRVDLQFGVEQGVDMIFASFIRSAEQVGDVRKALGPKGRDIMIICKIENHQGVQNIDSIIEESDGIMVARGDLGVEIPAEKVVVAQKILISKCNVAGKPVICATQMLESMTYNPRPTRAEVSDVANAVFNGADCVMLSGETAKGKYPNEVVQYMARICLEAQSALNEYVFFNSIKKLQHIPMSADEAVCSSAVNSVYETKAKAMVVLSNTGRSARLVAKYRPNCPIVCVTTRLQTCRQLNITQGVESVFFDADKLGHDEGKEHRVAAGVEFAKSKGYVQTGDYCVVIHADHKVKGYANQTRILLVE
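Purified LmPK (0.1 nM) converted ADP (0.1 mM) to ATP with PEP (0.5 mM) in imidazole buffer pH 7.2 with KCl and MgCl2, 1 h at room temperature. ATP was read by Kinase-Glo luminescence; data normalized to uninhibited and no-enzyme controls.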
TbPYK inhibitor – inhibitors of Trypanosoma brucei pyruvate kinase. Potency, µM (doses to about 76.8 µM), usual class: inhibitors. TbPYK enzyme, Kinase-Glo Plus ATP luminescence, 45 min. 410,000 compounds, 0.12% hits; further: nearly all actives have a fitted effect of over 50% in size
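Glycolytic pyruvate kinase of T. brucei was incubated with substrate, test compound and 130 uM ADP for 45 minutes at room temperature. Luminescent Kinase-Glo Plus signal was measured after 10 minutes.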
Vaccinia Venus – inhibitors of vaccinia virus (Venus reporter); Vaccinia virus Venus reporter expression, fluorescence; Potency, µM (doses to about 36.5 µM), hits mostly inhibitors; 330,000 compounds, 0.46% hits; calls by dose curve; tested in A549 cells; further: nearly all actives have a fitted effect of over 30% in size
VACV mCherry inh – inhibitors of vaccinia virus infection (mCherry reporter signal); 310,000 compounds, 0.63% hits; Potency, µM (highest dose often 36.5 µM), most hits filed as inhibitors; Vaccinia virus mCherry reporter infection, fluorescence; AID 720579; calls by dose curve; tested in A549 cells; further: nearly all actives have a fitted effect of over 35% in size
AMA1 RON2 block – disrupts binding of P. falciparum AMA1 to RON2; AlphaScreen AMA1-biotinylated RON2 peptide binding; Potency, µM (doses to about 58.2 µM), actives largely listed as inhibitors; 360,000 compounds, 0.2% hits; further: nearly all actives have a fitted effect of over 45% in size
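AMA1 (3D7) with his tag at 25 nM final met compounds first, then biotinylated RON2 peptide at 25 nM; detection used donor plus acceptor beads, 10 µg/mL apiece, read by AlphaScreen after 30 min at room temperature.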
RE007 growth inh – less growth of the S. pombe RE007 Vpr strain; Potency, µM (titrated, usually from 92.2 µM), hits mostly inhibitors; 360,000 compounds, 0.21% hits; AID 651644; S. pombe RE007 Vpr strain, BacTiter-Glo ATP luminescence, 24 h; active means well fitted falling curve with a large enough effect; inconclusive means small, poorly fitted or top-dose-only effect; inactive means no such curve, though single readings can be large or run the other way; further: nearly all actives have a fitted effect of over 50% in size
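Fission yeast strain RE007, carrying one chromosomally integrated HIV-1 vpr copy, was seeded at OD 0.01 in PMG+AL medium with 23 nL pinned compound. After 24 h at 30 °C and 99% humidity, viability was read by BacTiter-Glo luminescence.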
Numbers stand for hits; [ ] = remark or other dose. An excerpt weighted towards active compounds, which were near 1.3% of everything screened. Unless noted, the call rests on the fitted dose curve; in most records, active means well fitted curve in the direction sought with a large enough effect; inconclusive means small, poorly fitted or top-dose-only effect, or another doubt; inactive means no such curve, though single readings can be large; an effect the other way counts as inactive or inconclusive.

What do the screens show for `Nc1cc(Cl)c2nonc2c1[N+](=O)[O-]`?
LmPK inh: inactive; TbPYK inhibitor: inactive; Vaccinia Venus: 10µM; VACV mCherry inh: 10µM; AMA1 RON2 block: inactive; RE007 growth inh: inactive

How did CCN(CC)C(=O)c1c(C)[nH]c(=S)c(C#N)c1-c1ccco1 do in these assays?
LmPK inh: inactive; TbPYK inhibitor: 5.6µM; Vaccinia Venus: inactive; VACV mCherry inh: inactive; AMA1 RON2 block: inactive; RE007 growth inh: inactive

How did Cc1ccc(-c2cc(C(=O)Nc3ccncc3)c3ccccc3n2)cc1 do in these assays?
TbPYK inhibitor: inactive; Vaccinia Venus: inactive; VACV mCherry inh: inactive; AMA1 RON2 block: inactive; RE007 growth inh: inactive

Results for CCCCCCC(=O)O[C@@H]1CC[C@H]2[C@@H]3CCc4cc(O)ccc4[C@H]3CC[C@]12C ?
TbPYK inhibitor: inactive

What do the screens show for `Cc1ccc(-c2csc(N)n2)cc1`?
TbPYK inhibitor: inactive; Vaccinia Venus: inconclusive; VACV mCherry inh: 11.2µM; AMA1 RON2 block: inactive; RE007 growth inh: inactive

How did CC(C)(C)C(=O)OC1=CN(Cc2ccccc2)S(=O)(=O)c2ccccc21 do in these assays?
TbPYK inhibitor: inactive; Vaccinia Venus: inconclusive; VACV mCherry inh: 11µM

Results for COc1cccc(-c2nc(-c3ccccn3)no2)c1 ?
LmPK inh: 13µM; TbPYK inhibitor: inconclusive; AMA1 RON2 block: inactive; RE007 growth inh: inconclusive

How did COC(=O)[C@@H]1CCCN1C(=O)c1c(OC)cc(=O)n2c1CCN(Cc1ccc(C)o1)CC2 do in these assays?
Vaccinia Venus: inactive; VACV mCherry inh: inactive

Results for COc1ccc(CN2CCC3(CCC(CNC(=O)c4ccco4)O3)CC2)c(OC)c1C (centres undefined) ?
Vaccinia Venus: inactive; VACV mCherry inh: inactive

Results for COCC(=O)Nc1cc(C(=O)N2CCC(c3ccccc3)CC2)cc2nc(-c3ccccc3)n(C)c12 ?
Vaccinia Venus: inactive; VACV mCherry inh: inactive

What do the screens show for `O=[N+]([O-])c1cccc(-c2nc(-c3ccccn3)no2)c1`?
LmPK inh: inconclusive; TbPYK inhibitor: inactive; AMA1 RON2 block: inactive; RE007 growth inh: inactive

What do the screens show for `COCCCNC(=O)c1cnn(-c2ncc3c(n2)-c2ccccc2CCC3)c1C`?
Vaccinia Venus: inactive; VACV mCherry inh: inactive

How did CC(=O)N1N=C(c2ccccc2)OC1c1ccc([N+](=O)[O-])s1 (centres undefined) do in these assays?
LmPK inh: inactive; TbPYK inhibitor: inactive; Vaccinia Venus: inactive; VACV mCherry inh: inactive; AMA1 RON2 block: inactive; RE007 growth inh: 35µM

Results for N#Cc1c(-c2cccnc2)c2c([nH]c1=S)CCCC2 ?
LmPK inh: inactive; TbPYK inhibitor: inconclusive; Vaccinia Venus: inactive; AMA1 RON2 block: inactive; RE007 growth inh: inactive

What do the screens show for `Cc1ccc(OCCn2cc(C(=S)N3CCCC3)c3ccccc32)cc1C`?
LmPK inh: inactive; TbPYK inhibitor: inconclusive; Vaccinia Venus: inactive; VACV mCherry inh: 4µM; AMA1 RON2 block: inactive; RE007 growth inh: inactive

Results for COCC(=O)Nc1cc(C(=O)N2CCCOc3c(cccc3OC)C2)c2c(c1)nc(C1CCC1)n2C ?
Vaccinia Venus: inactive; VACV mCherry inh: inactive

Results for CC(=O)NCCNC(=O)c1ccc(Sc2ccccc2)c([N+](=O)[O-])c1 ?
LmPK inh: inactive; TbPYK inhibitor: inactive; Vaccinia Venus: inactive; VACV mCherry inh: inactive; AMA1 RON2 block: inactive; RE007 growth inh: inactive

What do the screens show for `c1ccc(-c2noc(-c3ccc4ccccc4c3)n2)nc1`?
LmPK inh: 6.3µM; TbPYK inhibitor: inactive; AMA1 RON2 block: inactive; RE007 growth inh: inconclusive

Results for O=C(O)c1ccc2nc3c(nc2c1)-c1ccccc1C3=O ?
LmPK inh: inconclusive; TbPYK inhibitor: 32µM; Vaccinia Venus: inactive; VACV mCherry inh: inactive; AMA1 RON2 block: inactive; RE007 growth inh: inactive

How did O=C(NCC1(N2CCCCC2)CCCCC1)c1ccc(-n2cc(NC(=O)c3cccnc3)cn2)cc1 do in these assays?
Vaccinia Venus: inactive; VACV mCherry inh: inactive

What do the screens show for `Cc1ccccc1N=Nc1ccc(O)c2ncccc12`?
LmPK inh: inactive; TbPYK inhibitor: inactive; Vaccinia Venus: inconclusive; VACV mCherry inh: 3.5µM; AMA1 RON2 block: inactive[11.6 µM]; RE007 growth inh: inactive

How did C/C(=N/NC(=O)c1ccoc1C)c1ccc(NC(=O)C2CCCC2)cc1 do in these assays?
LmPK inh: inactive; TbPYK inhibitor: inactive; Vaccinia Venus: inactive; VACV mCherry inh: inactive; AMA1 RON2 block: inactive; RE007 growth inh: inactive
